Data as given in PubChem BioAssay (NCATS).
Records with an inconclusive call do not appear. Calls of active or inactive are those of the source. Calls come from the whole dose curve; as a rule, active = well fitted curve in the direction sought with a large enough effect; inconclusive = small, poorly fitted or top-dose-only effect, or another doubt; inactive = no such curve, though single readings can be large; an effect the other way counts as inactive or inconclusive.

Tests used:
[1] = molecular target: Rap guanine nucleotide exchange factor 3 (Homo sapiens) (UniProt O95398); assay: Confirmatory qHTS for antagonist of cAMP-regulated guanine nucleotide exchange factor 3 (EPAC1) (AID 1645880); conditions: EPAC1 Rap1B-BODIPY-GDP exchange, fluorescence; activity, negative = inhibition: at 115 µM (top of the series); note: nearly all actives have a fitted effect of over 55% in size; note: potency is the fitted concentration of half-maximal effect;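 for activity, negative = inhibition: plate controls were DMSO only for no effect and full effect of the ATA control for full effect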
In short: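 Nucleotide exchange uses 100 nM EPAC1, 250 nM RAP1B-BODIPY-GDP and 50 uM GDP, with compounds in a concentration-titration series. After 5 min at room temperature, fluorescence (480 nm ex/540 nm em) is read every 5 min for 30 min. Data are normalized to control ATA and DMSO.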

[2] = molecular target: Rap guanine nucleotide exchange factor 3 (Homo sapiens) (UniProt O95398); assay: Confirmatory qHTS for agonist of cAMP-regulated guanine nucleotide exchange factor 3 (EPAC1) (AID 1645881);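 note: EPAC1 catalysed release of BODIPY-GDP from Rap1B seen as fluorescence loss; 100% = effect of cAMP agonist control; nearly all actives have a fitted effect of over 75% in size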
[3] = molecular target: Rap guanine nucleotide exchange factor 4 (Homo sapiens) (UniProt Q8WZA2); assay: Confirmatory qHTS for agonist of cAMP-regulated guanine nucleotide exchange factor 4 (EPAC2) (AID 1645884);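 note: nucleotide exchange releases bodipy-GDP from Rap1 and this lowers its fluorescence; % is set by controls: 0 for no effect and ±100 for the full control effect; nearly all actives have a fitted effect of over 65% in size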
[4] = molecular target: Rap guanine nucleotide exchange factor 4 (Homo sapiens) (UniProt Q8WZA2); assay: Confirmatory qHTS for antagonist of cAMP-regulated guanine nucleotide exchange factor 4 (EPAC2) (AID 1645885); note: nearly all actives have a fitted effect of over 25% in size; note: potency is the fitted concentration of half-maximal effect
[5] = molecular target: Rap guanine nucleotide exchange factor 3 (Homo sapiens) (UniProt O95398); assay: Counterscreen qHTS for antagonist of cAMP-regulated guanine nucleotide exchange factor 3 (EPAC1) (AID 1645888);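 note: fluorescence loss as bound BODIPY-GDP is released from Rap1B; % of control where 0% means no effect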
In short: (§1)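 Rap1B-BODIPY-GDP 250 nM + GDP 50 uM; cpds 7-pt, final 9.74 nM–152 uM (activator mode) or from 7.32 nM upwards (inhibitor mode); RT; FI 480/540 nm at 5 and 30 min, then ± cAMP, reread.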

[6] = molecular target: Rap guanine nucleotide exchange factor 3 (Homo sapiens) (UniProt O95398); assay: Counterscreen qHTS for agonist of cAMP-regulated guanine nucleotide exchange factor 3 (EPAC1) (AID 1645889); note: % of control where 0% means no effect; nearly all actives have a fitted effect of over 40% in size
In short: as §1

[7] = qHTS for Inhibitors of Plasmodium falciparum (DD2) proliferation (AID 504314);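 note: parasite DNA measured by SYBR Green fluorescence after red cell lysis; plate controls were DMSO vehicle for no effect and artemisinin wells for full effect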
In short: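 Infected RBCs, 0.3% parasitemia, 2.5% Hct; compound 72 h, 37C/5% CO2; lyse + SYBR Green I, RT overnight, dark; read ex485/em535; normalize to DMSO and artemisinin 0.29 uM.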

[8] = qHTS for Inhibitors of Plasmodium falciparum (GB4) proliferation (AID 504315);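 note: 0% = DMSO vehicle and -100% = 0.29 µM artemisinin control; nearly all actives have a fitted effect of over 50% in size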
In short: (§2)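 Erythrocytes infected with P. falciparum line (0.3% parasitemia, 2.5% hematocrit final) incubated with compounds 72 h at 37 °C, 5% CO2; SYBR Green lysis buffer added, fluorescence read next day. Normalized to 0.29 uM artemisinin and DMSO.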

[9] = qHTS for Inhibitors of Plasmodium falciparum (7G8) proliferation (AID 504316);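 note: 0% = DMSO vehicle and -100% = 0.29 µM artemisinin full kill; nearly all actives have a fitted effect of over 65% in size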
In short: as §2

[10] = qHTS for Inhibitors of Plasmodium falciparum (CP250) proliferation (AID 504320);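 note: plate controls were DMSO vehicle for no effect and 0.29 µM artemisinin control for full effect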
In short: as §2

[11] = HepG2 viability counterscreen (readout 2: ATP content) against the NCATS DSHEA and TCM libraries (AID 1794840); note: 0% is about no effect
In short: (§3)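 HepG2 cells, 1,000/well, attached ~4 h, then exposed ~24 h at 37C to substances. Protease activity read by fluorescence of 25 uM GF-AFC (Ex/Em 380/510 nm) after 30 min; ATP then by CellTiter-Glo luminescence.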

[12] = HepG2 viability counterscreen (readout 1: protease activity) against the NCATS DSHEA and TCM libraries (AID 1794841);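 note: cells exposed to compounds for about 24 h before the protease read; 0% is about no effect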
In short: as §3

[13] = molecular target: Cytochrome P450 3A4 (Homo sapiens) (UniProt P08684); assay: qHTS for inhibitors of CYP3A4 against the NCATS DSHEA and TCM libraries (AID 1919971);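 note: % is set by controls: 0 for no effect and ±100 for the full control effect; inhibition lowers luminescence from luciferin made by CYP3A4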
In short: (§4)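 Luminescent P450-Glo readout. Enzyme plus pro-luciferin substrate in manufacturer buffer (typically 100 mM KPO4); 15 min RT preincubation; 1x NADPH regenerating system, 30-45 min RT in the dark; detection reagent 30 min.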

[14] = molecular target: Cytochrome P450 2D6 (Homo sapiens) (UniProt P10635); assay: qHTS for inhibitors of CYP2D6 against the NCATS DSHEA and TCM libraries (AID 1919972); note: % is set by controls: 0 for no effect and ±100 for the full control effect
In short: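 Steps: enzyme plus luciferin substrate dispensed; test substances pinned; 15 min RT; 1x NADPH regenerating solution added, 30–45 min RT protected from light; detection reagent, 30 min RT; luminescence measured. Minus-enzyme wells as background.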

[15] = molecular target: Cytochrome P450 2C9 (Homo sapiens) (UniProt P11712); assay: qHTS for inhibitors of CYP2C9 against the NCATS DSHEA and TCM libraries (AID 1919973);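 note: luminogenic pro-luciferin CYP2C9 substrate turned into luciferin with NADPH regeneration; % is set by controls: 0 for no effect and ±100 for the full control effect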
In short: as §4

[16] = KB-3-1 P-gp reporter qHTS against the NCATS DSHEA and TCM libraries (AID 1919975); note: 0% is about no effect
In short: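 Parental KB-3-1 cells, 500 cells/well, in DMEM with 10% FBS, exposed 72 h at 37 C to compounds in concentration-response. Viability read by CellTiter-Glo luminescence after 30 min at room temperature.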

[17] = molecular target: Cytochrome P450 1A2 (Homo sapiens) (UniProt P05177); assay: qHTS for inhibitors of CYPIA2 against the NCATS DSHEA and TCM libraries (AID 1919976);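 note: light from luciferin formed by CYP1A2 from a pro-luciferin substrate; % is set by controls: 0 for no effect and ±100 for the full control effect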
In short: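 Human CYP1A2 with its pro-luciferin substrate in supplier buffer (typically 100 mM KPO4) was pre-incubated with compounds 15 min at RT. Reaction was started with 1x NADPH regeneration solution and run 30-45 min at RT in the dark, then luminescence was read after P450-Glo detection reagent (30 min RT).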

[18] = qHTS Counterscreen for compound interference against the NCATS DSHEA and TCM libraries (AID 1919978); conditions: firefly luciferase detection reagent interference, luminescence;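 note: compounds preincubated with 1 µM D-luciferin or buffer before detection reagent; % of control where 0% means no effect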
In short: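 Firefly luciferase detection reagent was added after compounds (19.5 nM–39.8 uM final) had been incubated 15 min at room temperature with 1 uM D-luciferin or with 100 mM phosphate buffer alone. Luminescence was read after 30 min at room temperature.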

[19] = Dual reporter qHTS for agonist of Pregnane X Receptor (hPXR) against the NCATS DSHEA and TCM libraries: Fluorescence readout (AID 1920058); note: 0% is about no effect
In short: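 hPXR-Luc HepG2 cells (2000/well) in phenol red-free medium with charcoal-stripped FBS attached for 5 h, then were exposed to compounds for about 24 h at 37 °C. Viability was read by CellTiter-Fluor fluorescence (Ex/Em 405/540 nm) after 1 h.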

[20] = molecular target: Nuclear receptor subfamily 1 group I member 2 (Homo sapiens) (UniProt O75469); assay: Dual reporter qHTS for agonist of Pregnane X Receptor (hPXR) against the NCATS DSHEA and TCM libraries: Luminescence readout (AID 1920059); note: 0% is about no effect
In short: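 Luminescent PXR reporter read (ONE-Glo) after a CellTiter-Fluor viability read, following 24 h, 37C treatment of HepG2 cells stably carrying hPXR-Luc.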

[21] = Dual reporter qHTS for antagonist of Pregnane X Receptor (hPXR) against the NCATS DSHEA and TCM libraries: Fluorescence Readout (AID 1920061); note: 0% is about no effect
In short: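 In antagonist mode, 2 uM rifampicin was added to hPXR-Luc HepG2 cells alongside test substances, incubated 24 h at 37 C; luminescence gave reporter activity, and CellTiter-Fluor fluorescence (405/540 nm) gave viability.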

[22] = qHTS for Inhibitors of the vitamin D receptor (VDR): Hit Validation using a Texas Red Assay (AID 602201); note: % is set by controls: 0 for no effect and ±100 for the full control effect
In short: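 After a 2-hour room-temperature incubation, polarization of Texas-Red emission was read (Ex 595 nm/Em 615 nm). Final mix contained 7 nM Texas Red, 1.5 uM VDR-LBD and LG19078.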

Rap guanine nucleotide exchange factor 3 (Homo sapiens), sequence (O95398 whole entry, looked up): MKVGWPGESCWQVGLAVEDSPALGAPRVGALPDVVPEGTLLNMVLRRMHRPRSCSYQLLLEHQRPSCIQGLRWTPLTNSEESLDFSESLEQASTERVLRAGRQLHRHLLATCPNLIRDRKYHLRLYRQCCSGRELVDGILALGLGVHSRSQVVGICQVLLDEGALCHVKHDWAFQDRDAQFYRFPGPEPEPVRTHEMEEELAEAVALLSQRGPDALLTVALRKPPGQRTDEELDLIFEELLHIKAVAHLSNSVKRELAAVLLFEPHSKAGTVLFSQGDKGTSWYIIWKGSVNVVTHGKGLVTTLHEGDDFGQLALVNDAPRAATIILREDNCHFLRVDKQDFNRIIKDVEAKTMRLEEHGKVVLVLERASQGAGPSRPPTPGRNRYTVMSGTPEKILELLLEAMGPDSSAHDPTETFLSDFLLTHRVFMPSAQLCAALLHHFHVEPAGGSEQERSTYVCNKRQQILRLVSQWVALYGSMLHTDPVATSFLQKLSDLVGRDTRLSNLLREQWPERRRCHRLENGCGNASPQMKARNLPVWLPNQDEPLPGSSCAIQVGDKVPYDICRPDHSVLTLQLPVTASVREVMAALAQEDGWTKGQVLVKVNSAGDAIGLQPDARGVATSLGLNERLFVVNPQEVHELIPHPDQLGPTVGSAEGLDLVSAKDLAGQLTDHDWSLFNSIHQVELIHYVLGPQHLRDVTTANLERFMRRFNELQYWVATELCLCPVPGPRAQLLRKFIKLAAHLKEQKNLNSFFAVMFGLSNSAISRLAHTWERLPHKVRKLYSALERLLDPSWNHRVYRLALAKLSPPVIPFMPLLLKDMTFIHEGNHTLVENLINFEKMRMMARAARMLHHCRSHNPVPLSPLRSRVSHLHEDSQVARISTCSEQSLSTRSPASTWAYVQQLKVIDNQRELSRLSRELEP
Rap guanine nucleotide exchange factor 4 (Homo sapiens), sequence (Q8WZA2 whole entry, looked up): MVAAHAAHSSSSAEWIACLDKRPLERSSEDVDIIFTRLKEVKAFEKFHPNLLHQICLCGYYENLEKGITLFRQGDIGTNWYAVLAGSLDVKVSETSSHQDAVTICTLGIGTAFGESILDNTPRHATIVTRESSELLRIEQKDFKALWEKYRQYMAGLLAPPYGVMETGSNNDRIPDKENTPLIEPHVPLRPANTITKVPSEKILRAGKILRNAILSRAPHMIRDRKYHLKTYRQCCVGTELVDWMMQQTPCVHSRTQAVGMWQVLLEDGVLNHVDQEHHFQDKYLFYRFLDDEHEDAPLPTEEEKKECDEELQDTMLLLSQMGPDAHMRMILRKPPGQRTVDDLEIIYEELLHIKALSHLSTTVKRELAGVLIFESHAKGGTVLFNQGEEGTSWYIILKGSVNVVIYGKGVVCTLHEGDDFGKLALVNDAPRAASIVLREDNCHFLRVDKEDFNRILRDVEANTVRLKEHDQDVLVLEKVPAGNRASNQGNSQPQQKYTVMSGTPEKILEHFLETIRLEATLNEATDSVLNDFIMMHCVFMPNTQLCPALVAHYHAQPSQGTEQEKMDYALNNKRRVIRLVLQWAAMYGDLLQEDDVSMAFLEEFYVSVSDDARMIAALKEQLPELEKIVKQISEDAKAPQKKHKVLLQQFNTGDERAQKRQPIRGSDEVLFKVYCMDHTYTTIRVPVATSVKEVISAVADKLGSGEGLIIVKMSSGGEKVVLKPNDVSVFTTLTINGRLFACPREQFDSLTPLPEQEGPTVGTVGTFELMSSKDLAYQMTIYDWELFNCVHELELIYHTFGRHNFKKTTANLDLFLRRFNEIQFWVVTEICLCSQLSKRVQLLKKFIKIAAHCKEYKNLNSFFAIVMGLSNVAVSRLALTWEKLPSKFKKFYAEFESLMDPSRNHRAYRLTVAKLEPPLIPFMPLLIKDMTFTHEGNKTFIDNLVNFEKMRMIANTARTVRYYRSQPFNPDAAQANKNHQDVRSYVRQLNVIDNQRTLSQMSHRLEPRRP
Nuclear receptor subfamily 1 group I member 2 (Homo sapiens), sequence (O75469 whole entry, looked up): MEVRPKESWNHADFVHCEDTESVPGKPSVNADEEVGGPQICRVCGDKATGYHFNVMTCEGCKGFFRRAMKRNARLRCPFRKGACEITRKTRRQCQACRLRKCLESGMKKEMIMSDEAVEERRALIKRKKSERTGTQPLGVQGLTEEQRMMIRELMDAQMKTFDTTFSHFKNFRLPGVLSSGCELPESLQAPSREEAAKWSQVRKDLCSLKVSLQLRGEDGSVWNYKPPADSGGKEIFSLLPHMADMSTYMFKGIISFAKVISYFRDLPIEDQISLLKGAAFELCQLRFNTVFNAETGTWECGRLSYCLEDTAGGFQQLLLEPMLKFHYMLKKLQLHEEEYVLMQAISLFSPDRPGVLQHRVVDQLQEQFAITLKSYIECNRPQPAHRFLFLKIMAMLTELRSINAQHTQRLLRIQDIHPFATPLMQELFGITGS
Cytochrome P450 2C9 (Homo sapiens), sequence (P11712 whole entry, looked up): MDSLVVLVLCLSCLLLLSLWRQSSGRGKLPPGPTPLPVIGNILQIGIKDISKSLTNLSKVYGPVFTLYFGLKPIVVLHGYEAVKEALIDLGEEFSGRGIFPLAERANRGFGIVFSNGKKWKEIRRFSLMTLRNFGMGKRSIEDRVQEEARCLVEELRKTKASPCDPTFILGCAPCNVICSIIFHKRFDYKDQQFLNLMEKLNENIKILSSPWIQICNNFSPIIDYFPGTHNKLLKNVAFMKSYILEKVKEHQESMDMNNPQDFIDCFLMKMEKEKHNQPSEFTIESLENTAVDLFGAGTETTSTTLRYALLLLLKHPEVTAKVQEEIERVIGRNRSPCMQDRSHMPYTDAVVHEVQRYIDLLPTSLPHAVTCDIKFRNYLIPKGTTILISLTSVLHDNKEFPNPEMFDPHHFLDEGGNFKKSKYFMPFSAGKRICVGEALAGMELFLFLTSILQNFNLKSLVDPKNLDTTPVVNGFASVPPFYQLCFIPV
Cytochrome P450 2D6 (Homo sapiens), sequence (P10635 whole entry, looked up): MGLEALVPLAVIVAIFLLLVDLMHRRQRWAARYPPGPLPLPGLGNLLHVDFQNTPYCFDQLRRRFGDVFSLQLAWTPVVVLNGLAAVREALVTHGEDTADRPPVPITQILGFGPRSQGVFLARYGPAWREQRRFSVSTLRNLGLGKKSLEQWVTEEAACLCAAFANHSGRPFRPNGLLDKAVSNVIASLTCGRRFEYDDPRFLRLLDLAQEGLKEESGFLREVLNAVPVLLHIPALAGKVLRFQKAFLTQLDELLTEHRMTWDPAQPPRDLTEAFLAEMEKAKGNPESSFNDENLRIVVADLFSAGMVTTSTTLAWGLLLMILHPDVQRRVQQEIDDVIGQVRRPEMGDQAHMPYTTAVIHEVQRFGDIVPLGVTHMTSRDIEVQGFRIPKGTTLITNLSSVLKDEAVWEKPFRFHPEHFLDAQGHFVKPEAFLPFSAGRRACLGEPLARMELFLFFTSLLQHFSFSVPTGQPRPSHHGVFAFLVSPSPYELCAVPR
Cytochrome P450 3A4 (Homo sapiens), sequence (P08684 whole entry, looked up): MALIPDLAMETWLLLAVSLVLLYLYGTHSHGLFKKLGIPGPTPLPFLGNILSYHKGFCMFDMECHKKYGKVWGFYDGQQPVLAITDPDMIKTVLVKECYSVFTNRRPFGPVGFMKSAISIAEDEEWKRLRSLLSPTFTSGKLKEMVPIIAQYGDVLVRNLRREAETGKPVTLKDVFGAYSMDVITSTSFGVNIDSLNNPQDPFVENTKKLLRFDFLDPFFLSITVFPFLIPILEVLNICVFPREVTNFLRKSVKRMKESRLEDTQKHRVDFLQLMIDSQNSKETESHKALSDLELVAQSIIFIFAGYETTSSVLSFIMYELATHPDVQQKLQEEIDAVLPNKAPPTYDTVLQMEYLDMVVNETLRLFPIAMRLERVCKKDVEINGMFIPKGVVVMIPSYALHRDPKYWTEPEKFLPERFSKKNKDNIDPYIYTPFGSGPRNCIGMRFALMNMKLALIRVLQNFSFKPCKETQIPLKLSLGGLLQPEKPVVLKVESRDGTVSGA
Cytochrome P450 1A2 (Homo sapiens), sequence (P05177 whole entry, looked up): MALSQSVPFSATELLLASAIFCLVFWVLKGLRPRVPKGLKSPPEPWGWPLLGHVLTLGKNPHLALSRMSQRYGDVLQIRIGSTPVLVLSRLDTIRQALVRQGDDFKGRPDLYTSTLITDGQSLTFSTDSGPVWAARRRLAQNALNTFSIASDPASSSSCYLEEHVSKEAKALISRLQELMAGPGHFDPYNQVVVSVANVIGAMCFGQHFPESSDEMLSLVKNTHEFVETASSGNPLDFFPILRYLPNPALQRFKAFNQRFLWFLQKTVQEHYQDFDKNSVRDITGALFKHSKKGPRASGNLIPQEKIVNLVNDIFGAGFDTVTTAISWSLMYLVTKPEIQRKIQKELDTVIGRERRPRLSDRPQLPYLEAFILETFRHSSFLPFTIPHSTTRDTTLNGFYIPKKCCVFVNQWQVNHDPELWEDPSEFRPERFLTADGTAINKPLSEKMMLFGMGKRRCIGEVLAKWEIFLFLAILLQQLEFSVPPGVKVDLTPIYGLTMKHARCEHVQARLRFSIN

Cc1ccc(NC(=O)CN2C(=O)C(c3ccc(C(C)(C)C)cc3)=NC2(C)C)cc1
inactive: Potency [1] | Potency [2] | Potency [3] | Potency [4] | Potency [5] | Potency [6]

COc1ccc2c(c1)O[C@H](c1ccc3c(c1)OCO3)[C@@H](O)C2=O
inactive: outcome [7] | outcome [8] | outcome [9] | outcome [10] | Potency [1] | Potency [2] | activation [3] 6.45% [at 17.1 µM, percent relative to cAMP agonist control] | Potency [4] | activity change, negative = inhibition [5] -0.524% [at 30.8 µM] | activation [6] 17% [at 30.8 µM]

COCCn1c(-c2ccc(Br)cc2)csc1=Nc1cccnc1
inactive: Potency [1] | Potency [2] | Potency [3] | Potency [4] | Potency [5] | Potency [6]

O=C(/C=C/c1ccc(O)c(O)c1)O[C@@H]1C[C@](O)(C(=O)O)C[C@@H](O)[C@H]1O
inactive: Potency [1] | Potency [2] | activation [3] 5.11% [at 17.1 µM, percent relative to cAMP agonist control] | Potency [4] | activity change, negative = inhibition [5] -13.1% [at 30.8 µM] | activation [6] -1.95% [at 30.8 µM] | outcome [11] | outcome [12] | Potency [13] | Potency [14] | Potency [15] | outcome [16] | Potency [17] | max response [18] 0.087% | outcome [19] | Potency [20] | outcome [21]

Cc1[nH]n(-c2ncc(-c3ccccc3)s2)c(=O)c1C(c1ccc(Br)cc1)C(C#N)C#N (stereo not drawn)
active: Potency [1] 12.6 µM
inactive: Potency [22] | Potency [2] | activation [3] 4.64% [at 17.1 µM, percent relative to cAMP agonist control] | Potency [4] | activity change, negative = inhibition [5] -9.33% [at 30.8 µM] | activation [6] 8.62% [at 30.8 µM]

Cc1ccc(OCCn2c(=O)n(C)c3ccccc32)cc1
inactive: Potency [1] | Potency [2] | Potency [3] | Potency [5] | Potency [6]
active: Potency [4] 67.5 µM

COC(=O)[C@H](CC(C)C)NC(=O)CC[C@H]1O[C@@H](n2ccc(=O)[nH]c2=O)[C@H](O)[C@@H]1O
inactive: Potency [1] | Potency [2] | Potency [3] | Potency [4] | Potency [5] | Potency [6]
